Here are results for eleven molecules from PubChem BioAssay.

Activity calls are given as the source filed them.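 The calls were made as follows, unless noted: active = compounds whose cell count with miR-34 switched on is under 0.7 times the count with it off; inactive = the rest.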

Test [1] can be described thus: liver-stage malaria parasite growth inhibition, primary screen, cell-based, HepG2, luciferase luminescence, HepG2 viability (AID 624349; in the data active = parasite load remaining mostly below about 12%, no sharp cut-off; inactive = mostly above about 10%;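 also: 100% = mean of DMSO negative control wells on the same plate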). Conditions: P. berghei liver stage in HepG2, luciferase luminescence, concentration not given here; parasite load remaining: stronger effect = lower value; viability: measured here: HepG2 viability without parasites.
Test [2] is described as follows: sensitizers of A549 cells to miR-34 induction, primary screen, imaging, A549 dox-inducible miR-34, nuclei and caspase counts (AID 1347080). Conditions: A549 miR-34 inducible, Hoechst nuclei count, 48 h.
[3] abbreviates: stronger effect = lower value, cell number ratio, induced over uninduced.
Where [4] appears, read: measured here: relative caspase fold change +Dox/-Dox.
[5] abbreviates: measured here: total cells with miR-34 induction, stronger effect = lower value.
Where [6] appears, read: measured here: total cells without miR-34 induction.

`CN1[C@@H]2CC(=O)C[C@H]1[C@H](O)C2`: the parasite load remaining in test [1] is 87.8% (inactive). Further, in test [1], the viability worked out at 81.1%. In addition, the fold change in test [2] (setting [3]) is 0.914 (inactive); in test [2] (setting [4]) it was 0.592. Further, the cell count in test [2] (setting [5]) is 8350; in test [2] (setting [6]), 9140.

Consider `CO[C@H](C)C(O)(C(=O)OCC1=CCN2CC[C@H](O)[C@@H]12)C(C)C` (stereo partly specified), for which the parasite load remaining in test [1] is 69.7% (inactive). In test [1], the viability came to 101%. Besides, the fold change is 0.879 (inactive) in test [2] (setting [3]) and 1.23 in test [2] (setting [4]). Moreover, the cell count in test [2] (setting [5]) was 8290; in test [2] (setting [6]), 9440.

As for `CCN1C[C@]2(C)CC[C@H](OC)[C@@]34C1[C@]1(OCO[C@@]15C[C@H](OC)[C@H]1C[C@]3(O)[C@@H]5[C@H]1OC)[C@@H](OC(C)=O)[C@H]24`, the parasite load remaining in test [1] was 91.7% (inactive). The viability in test [1] came to 96.9%. The fold change in test [2] (setting [3]) was 0.951 (inactive); in test [2] (setting [4]) it was 0.675. The cell count in test [2] (setting [5]) was 10000; in test [2] (setting [6]) it was 10500.

Take `C[C@H]1CC[C@@H]2[C@@H](C)[C@H]3[C@H](C[C@H]4[C@@H]5CC=C6C[C@@H](O[C@@H]7O[C@H](CO)[C@H](O)[C@H](O[C@@H]8O[C@H](CO)[C@@H](O)[C@H](O)[C@H]8O)[C@H]7O[C@@H]7O[C@@H](C)[C@H](O)[C@@H](O)[C@H]7O)CC[C@]6(C)[C@H]5CC[C@]34C)N2C1`: in test [1], the parasite load remaining was 143% (inactive). Moreover, the viability in test [1] turned out to be 114%. Further, the values for the fold change in test [2] (setting [3]) and in test [2] (setting [4]) were 0.926 (inactive) and 1.19, respectively. Moreover, the cell count in test [2] (setting [5]) stood at 8230; in test [2] (setting [6]) it was 8880.

For `CCN1C[C@]2(COC)CC[C@H](OC)[C@@]34C1[C@]1(OCO[C@@]15C[C@H](OC)[C@H]1C[C@@H]3[C@@H]5[C@H]1OC)[C@@H](O)[C@H]24`, the parasite load remaining in test [1] is 79.2% (inactive). In test [1], the viability is 96.3%. In addition, the fold change in test [2] (setting [3]) is 0.844 (inactive); in test [2] (setting [4]), 1.35. Also, the cell count is 8580 in test [2] (setting [5]) and 10200 in test [2] (setting [6]).

On to `C=C1[C@@H]2CC[C@H]3[C@]4(C)C[C@H](O[C@H]5O[C@H](CO)[C@@H](OS(=O)(=O)O)[C@H](OS(=O)(=O)O)[C@H]5OC(=O)CC(C)C)C[C@@H](C(=O)O)[C@H]4CC[C@]3(C2)[C@H]1O`, for which the parasite load remaining in test [1] is 72.2% (inactive). For the same molecule, in test [1], the viability was found to be 97.4%. The fold change in test [2] (setting [3]) is 0.879 (inactive); in test [2] (setting [4]) it was 0.935. For the same molecule, the cell count in test [2] (setting [5]) stood at 8890; in test [2] (setting [6]), 10100.

Turning to `CN(C)[C@@H]1C(=O)C(C(N)=O)=C(O)[C@@]2(O)C(=O)C3=C(O)c4c(O)ccc(Cl)c4[C@@](C)(O)C3C[C@@H]12` (stereo partly specified), the parasite load remaining in test [1] was 51% (inactive). For the same molecule, the viability in test [1] came to 46.7%. Also, the values for the fold change in test [2] (setting [3]) and in test [2] (setting [4]) were 0.828 (inactive) and 1.43, respectively. In addition, the cell count in test [2] (setting [5]) is 7670; in test [2] (setting [6]), 9260.

With `COc1cc2c(cc1O)[C@@H]1Cc3ccc(OC)c(O)c3CN1CC2`, the parasite load remaining in test [1] was 152% (inactive). Further, the viability in test [1] was found to be 92.5%. The fold change in test [2] (setting [3]) was 0.78 (inactive); in test [2] (setting [4]), 1.3. Also, the values for the cell count in test [2] (setting [5]) and in test [2] (setting [6]) were 2600 and 3330, respectively.

With `COc1cc(C(=O)OC2C[C@H]3CC[C@@H](C2)N3C)ccc1O` (stereo partly specified), the parasite load remaining in test [1] was 90.6% (inactive). For the same molecule, in test [1], the viability is 98.9%. Further, the results for the fold change in test [2] (stronger effect = lower value) and in test [2] (setting [4]) were 0.903 (inactive) and 1.48, respectively. In addition, the figures for the cell count in test [2] (setting [5]) and in test [2] (setting [6]) were 8240 and 9120, respectively.

`CN1CCC2=C[C@H](O)[C@H]3OC(=O)c4cc5c(cc4[C@H]3[C@@H]21)OCO5`: the parasite load remaining in test [1] is 42.8% (inactive). For the same molecule, in test [1], the viability was determined as 96.9%. Moreover, the values for the fold change in test [2] (setting [3]) and in test [2] (setting [4]) were 0.881 (inactive) and 1.04, respectively. For the same molecule, the cell count in test [2] (setting [5]) amounted to 6350; in test [2] (setting [6]), 7210.

Turning to `C[C@H]1O[C@@H](OC2CC[C@]3(C=O)[C@H]4CC[C@]5(C)[C@@H](C6=CC(=O)OC6)CC[C@]5(O)[C@@H]4CC[C@]3(O)C2)C[C@H](O)[C@@H]1O` (stereo partly specified), the parasite load remaining in test [1] is 0.83% (inactive). In addition, the viability in test [1] was found to be 69.5%. For the same molecule, the results for the fold change in test [2] (setting [3]) and in test [2] (setting [4]) were 0.718 (inactive) and 1.73, respectively. Moreover, the cell count worked out at 1040 in test [2] (setting [5]) and 1440 in test [2] (setting [6]).
